Test results taken from PubChem BioAssay (NCATS).
Several values for one entry are separate records, joined by “and”; a condition that tells them apart may be missing. Equal values may be shown once. Records with an inconclusive call do not appear. Values without a mark were called inactive. Activity calls are given as the source filed them. Calls follow the shape of the dose curve; as a rule, active = well fitted curve in the direction sought with a large enough effect; inconclusive = small, poorly fitted or top-dose-only effect, or another doubt; inactive = no such curve, though single readings can be large; an effect the other way counts as inactive or inconclusive.

What was measured:
[1] = Viability qHTS for spleen associated tyrosine kinase inhibitor (SYKi) naive MV4-11 cells (AID 1963823); conditions: MV4-11 AML viability, CellTiter-Glo luminescence, 72 h; series mostly up to 45 µM; also: nearly all actives have a fitted effect of over 40% in size
Outline: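 Viability of MV4-11 AML cells lacking prior SYK inhibitor exposure is scored by CellTiter-Glo luminescence following 72 hr compound incubation at 37 C, 5% CO2, seeded at 500 cells per well.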

[2] = Viability qHTS for spleen associated tyrosine kinase inhibitor (SYKi) drug resistant MV4-11 cells (AID 1963824); conditions: SYKi-resistant MV4-11 viability, CellTiter-Glo, 72 h; series mostly up to 45 µM; also: nearly all actives have a fitted effect of over 35% in size
Outline: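 SYK-inhibitor-resistant MV4-11 AML cells were seeded at 500 per well onto compound and cultured 72 hours (37 °C, 5% CO2). CellTiter-Glo was then added, and after 10 min at room temperature, luminescence gave viability.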

[3] = Quantitative highthroughput screen to assess conditional lethalithy of NOMO1 cells grown in RPMI1640 with untreated serum (RPMI+s) (AID 1963876); conditions: NOMO1 AML cells in RPMI+serum, CellTiter-Glo viability, 48 h; series mostly up to 45.8 µM; also: nearly all actives have a fitted effect of over 35% in size;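 as to Viability: 100% = DMSO wells and 0% = empty wells without cells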
Outline: (§1)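 Each medium arm—HPLM with 10% dialyzed FBS, or RPMI1640 with 5 mM glucose and 10% untreated or dialyzed FBS—was screened against an 11-point, 3-fold compound titration for 48 h at 37 °C, with CellTiter-Glo luminescence as endpoint.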

[4] = Quantitative highthroughput screen to assess conditional lethalithy of NOMO1 cells grown in RPMI1640 with dialyzed fetal bovine serum (RPMI+ds) (AID 1963877); conditions: NOMO1 in RPMI+dialyzed FBS viability, ATP luminescence, 48 h; series mostly up to 45.8 µM; also: nearly all actives have a fitted effect of over 30% in size;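 as to Viability: 100% = DMSO control wells and 0% = empty wells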
Outline: as §1

[5] = Quantitative highthroughput screen to assess conditional lethalithy of NOMO1 cells grown in Human Plasma-Like Medium with dialyzed fetal bovine serum (HPLM+ds) (AID 1963878); conditions: NOMO1 AML cells in HPLM+ds, CellTiter-Glo viability, 48 h; series mostly up to 45.8 µM; also: nearly all actives have a fitted effect of over 35% in size;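 as to Viability: 100% = DMSO wells and 0% = empty wells on each plate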
Outline: as §1

[6] = Quantitative highthroughput screen to assess conditional lethalithy of P12 Ichikawa cells grown in RPMI1640 with dialyzed fetal bovine serum (RPMI+ds) (AID 1963880); conditions: ATP luminescence, 48 h; Potency: P12-Ichikawa viability; series mostly up to 45.8 µM; also: nearly all actives have a fitted effect of over 35% in size;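 as to Viability: 100% = DMSO wells and 0% = empty wells on each plate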
Outline: as §1

[7] = Quantitative highthroughput screen to assess conditional lethalithy of P12 Ichikawa cells grown in RPMI1640 with untreated serum (RPMI+s) (AID 1963881); conditions: ATP luminescence, 48 h; Potency: viability; series mostly up to 45.8 µM; also: nearly all actives have a fitted effect of over 35% in size;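 as to Viability: 100% = DMSO wells and 0% = empty wells without cells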
Outline: as §1

[8] = Quantitative highthroughput screen to assess conditional lethalithy of SEM cells grown in Human Plasma-Like Medium with dialyzed fetal bovine serum (HPLM+ds) (AID 1963882); conditions: SEM B-ALL cells in HPLM+ds, CellTiter-Glo viability, 48 h; series mostly up to 45.8 µM; also: nearly all actives have a fitted effect of over 35% in size
Outline: as §1

[9] = Quantitative highthroughput screen to assess conditional lethalithy of SEM cells grown in RPMI1640 with dialyzed fetal bovine serum (RPMI+ds) (AID 1963884); conditions: SEM B-ALL cells, RPMI+dialyzed FBS, CellTiter-Glo viability, 48 h; series mostly up to 45.8 µM; also: nearly all actives have a fitted effect of over 35% in size;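 as to Viability: 100% = DMSO control wells and 0% = empty wells without cells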
Outline: as §1

[10] = Cellular viability qHTS for adrenocortical cancer (ACC) cell line SW-13 (AID 1963989); conditions: SW-13 ACC cells viability, CellTiter-Glo, 48 h; activity (max response): stronger effect = lower value; also: nearly all actives have a fitted effect of over 65% in size;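 as to activity (max response): cells grown in serum-free medium with ITS supplement; % is scaled to controls: 0 for no effect and ±100 for the full control effect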
Outline: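 Here, serum-free SW-13 cultures were dosed up to 46 uM. Following 48 h, ATP-dependent luminescence (CellTiter-Glo) reported viable cells, and logistic modeling produced IC50 values.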

[11] = Quantitative highthroughput screen to assess conditional lethalithy of P12 Ichikawa cells grown in Human Plasma-Like Medium with dialyzed fetal bovine serum (HPLM+ds) (AID 1963879); conditions: ATP luminescence, 48 h; Potency: viability; series mostly up to 45.8 µM; also: nearly all actives have a fitted effect of over 35% in size
Outline: as §1

[12] = Quantitative highthroughput screen to assess conditional lethalithy of SEM cells grown in RPMI1640 with unreated serum (RPMI+s) (AID 1963883); conditions: SEM B-ALL cells, CellTiter-Glo viability, 48 h; series mostly up to 45.8 µM; also: nearly all actives have a fitted effect of over 35% in size;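 as to Viability: 100% = DMSO wells and 0% = empty wells without cells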
Outline: as §1

[13] = Cellular viability qHTS for adrenocortical cancer (ACC) cell line NCI-H295R (AID 1963990); conditions: CellTiter-Glo ATP luminescence, 48 h; series mostly up to 46.1 µM; also: nearly all actives have a fitted effect of over 60% in size
Outline: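 Viability of NCI-H295R after 48 h of treatment (final up to 46 uM) measured through cellular ATP luminescence.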
Potency is read from the fitted curve at half-maximal effect.

| Structure (SMILES) | Potency [1] | Potency [2] | Potency [3] | Potency [4] | Potency [5] | Potency [6] | Potency [7] | Potency [8] | Potency [9] | Potency [10] | Potency [11] | Potency [12] | activity (max response) [10] | Potency [13] |
| --- | --- | --- | --- | --- | --- | --- | --- | --- | --- | --- | --- | --- | --- | --- |
| Cc1cc(Nc2ncc(Cl)c(Nc3ccccc3S(=O)(=O)C(C)C)n2)c(OC(C)C)cc1C1CCNCC1 | 2.59 µM (active) | 2.31 µM (active) and 2.35 µM (active) | 18.6 µM (active) | 18.6 µM (active) | 13.2 µM (active) | 23.4 µM (active) | 26.3 µM (active) | 14.8 µM (active) | 16.6 µM (active) | 15.8 µM (active) |  |  |  |  |
| NNC(=O)c1ccncc1 | inactive | inactive | inactive | inactive | inactive |  |  | inactive |  |  | 16.6 µM (active) | inactive | 13.1% and -0.369% | inactive |
| Oc1ccc2ccccc2c1SSc1c(O)ccc2ccccc12 | 5.9 µM (active) and 11.6 µM (active) | 5.25 µM (active) and 9.2 µM (active) | inactive | inactive | inactive |  |  |  |  |  | inactive |  |  | 31.6 µM (active) |
| CC(C)Oc1cc(Nc2nc(N[C@@H](C)c3ccc(F)cn3)ncc2Cl)[nH]n1 | 0.058 µM (active) | 372 nM (active) and 46.1 nM (active) | 0.935 µM (active) | 0.833 µM (active) | inactive |  |  |  | 0.332 µM (active) |  | 0.833 µM (active) | 0.526 µM (active) | -7.04% | inactive |
| Cc1ncc(-c2ccnc(Nc3ccc(S(C)(=O)=O)cc3)n2)n1C(C)C | 1.3 µM (active) and 1.66 µM (active) | 920 nM (active) and 934 nM (active) | 7.43 µM (active) | 5.9 µM (active) | 7.43 µM (active) | 13.2 µM (active) | 13.2 µM (active) | 3.72 µM (active) | 5.26 µM (active) |  |  | 3.32 µM (active) |  | 7.08 µM (active) |
| O=C1N(c2ccccc2)c2ccccc2C1(Cc1ccncc1)Cc1ccncc1 | inactive | inactive | inactive | inactive | inactive |  |  | inactive | inactive |  | inactive |  | -5.03% and 7.18% | inactive |
| Cc1ccc(S(=O)(=O)Nc2nc3ccccc3nc2Nc2ccc3nsnc3c2)cc1 | 10.3 µM (active) | 8.2 µM (active) | 1.15 µM (active) | 1.62 µM (active) | 1.02 µM (active) |  | 4.07 µM (active) | 7.24 µM (active) | 4.07 µM (active) |  | 5.75 µM (active) |  | 0.221% | inactive |
| CC#C[C@]1(O)CC[C@H]2[C@@H]3CCC4=CC(=O)CCC4=C3[C@@H](c3ccc(N(C)C)cc3)C[C@@]21C | 18.6 µM (active) | 21.1 µM (active) and 16.6 µM (active) | 6.62 µM (active) | 7.43 µM (active) | 8.33 µM (active) |  |  |  |  |  | 9.35 µM (active) |  |  | 20.6 µM (active) and 25.1 µM (active) |
| Cc1ccn(-c2ccc(-c3ncco3)cc2)c(=O)c1-c1ccc2nc(N)ncc2c1 | 1.64 µM (active) | 2.31 µM (active) | inactive | inactive | inactive |  |  |  | 1.87 µM (active) |  | inactive |  |  | inactive |
| CO[C@@H]1C(N(C)C(=O)c2ccccc2)C[C@H]2O[C@]1(C)n1c3ccccc3c3c4c(c5c6ccccc6n2c5c31)C(=O)NC4=O (some centres undefined) | 0.148 µM (active) | 0.332 µM (active) | 14.8 µM (active) | 14.8 µM (active) | 9.35 µM (active) |  |  |  | 3.72 µM (active) |  |  | 1.87 µM (active) |  |  |
| Cc1nccn1CC1CCc2c(c3ccccc3n2C)C1=O (centres undefined) | inactive | inactive | inactive | inactive |  | inactive | inactive | inactive | inactive |  | inactive | inactive | -14.2% | inactive |
| CCN(c1ccccc1)c1cc(NC)[n+](C)c(C)n1 | 18.6 µM (active) | 18.6 µM (active) | inactive | inactive | inactive |  | inactive | inactive | inactive |  |  | inactive | -0.574% | inactive |
| O=S(=O)(O)CCS | inactive | inactive | 0.743 µM (active) | 0.833 µM (active) |  | 8.33 µM (active) | 3.72 µM (active) | inactive | inactive |  | 3.72 µM (active) | inactive | 21.9% and 0.753% |  |
| O=C(c1ccc(F)cc1)N1CCC[C@H](c2nc(-c3ccc(F)cc3)no2)C1 | 20.9 µM (active) | 11.8 µM (active) | inactive | inactive | inactive |  |  | inactive | inactive |  |  | inactive | -11.7% |  |
